Out of some 5,500 compounds screened, about 2,000 (36%) were called active. Another 18% or so got no clear call; they are omitted. Cut-off read from the data, not from the text of the source: active = normalized growth mostly below about 0.91 (no sharp cut-off); inconclusive = no clear call, values can overlap the other calls; inactive = mostly above about 0.92. The list shows a part of the results.
Experiment: chemical genetic growth profiling, strain panel (AID 1159580);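 note: tested at 20 µM; growth read once vehicle control cultures reached saturation at 30 °C; 1 = growth at the plate median or of vehicle wells; lower values mean less growth of the strain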
Settings: growth OD

Measured: normalized growth

Cn1c(=O)c2c(ncn2CCO)n(C)c1=O
inactive: S. cerevisiae deletion strains, locus YJR075W, strain HOC1, stronger effect = lower value 1 | S. cerevisiae deletion strains, locus YKL009W, strain mrt4, stronger effect = lower value 0.99 | S. cerevisiae deletion strains, locus YKL068W, stronger effect = lower value 0.991 | S. cerevisiae deletion strains, locus YKL085W, strain MDH1 (second series), stronger effect = lower value 0.993 | S. cerevisiae deletion strains, locus YKL085W, strain MDH1, stronger effect = lower value 0.993 | S. cerevisiae deletion strains, locus YKL160W, strain elf1, stronger effect = lower value 1.02 | S. cerevisiae deletion strains, locus YKL190W, strain CNB1, stronger effect = lower value 1 | S. cerevisiae deletion strains, locus YKR001C, strain vps1, stronger effect = lower value 0.997 | S. cerevisiae deletion strains, locus YKR026C, strain gcn3, stronger effect = lower value 1.02 | S. cerevisiae deletion strains, locus YKR091W, strain srl3, stronger effect = lower value 1.02 | S. cerevisiae deletion strains, locus YLL001W, strain dnm1, stronger effect = lower value 0.993 | S. cerevisiae deletion strains, locus YLL026W, stronger effect = lower value 1.02 | S. cerevisiae deletion strains, locus YLL041C, strain sdh2, stronger effect = lower value 1.02 | S. cerevisiae deletion strains, locus YLR027C, strain aat2, stronger effect = lower value 1.01 | S. cerevisiae deletion strains, locus YLR039C, strain RIC1, stronger effect = lower value 1.02 | S. cerevisiae deletion strains, locus YLR058C, strain SHM2, stronger effect = lower value 1.01 | S. cerevisiae deletion strains, locus YLR102C, strain apc9, stronger effect = lower value 0.997 | S. cerevisiae deletion strains, locus YLR113W, strain HOG1, stronger effect = lower value 0.988 | S. cerevisiae deletion strains, locus YLR221C, strain rsa3, stronger effect = lower value 1.01 | S. cerevisiae deletion strains, locus YLR258W, strain gsy2, stronger effect = lower value 1.02 | S. cerevisiae deletion strains, locus YLR262C, strain YPT6 (second series), stronger effect = lower value 1.08 | S. cerevisiae deletion strains, locus YLR262C, strain YPT6, stronger effect = lower value 1.01 | S. cerevisiae deletion strains, locus YLR268W, strain sec22, stronger effect = lower value 1.06 | S. cerevisiae deletion strains, locus YLR320W, strain mms22, stronger effect = lower value 1.03 | S. cerevisiae deletion strains, locus YLR330W, strain CHS5, stronger effect = lower value 1 | S. cerevisiae deletion strains, locus YLR342W, strain FKS1 (second series), stronger effect = lower value 0.981 | S. cerevisiae deletion strains, locus YLR342W, strain FKS1, stronger effect = lower value 1.02 | S. cerevisiae deletion strains, locus YLR357W, strain rsc2, stronger effect = lower value 1 | S. cerevisiae deletion strains, locus YLR370C, strain arc18, stronger effect = lower value 1.02 | S. cerevisiae deletion strains, locus YLR371W, strain rom2, stronger effect = lower value 1.01 | S. cerevisiae deletion strains, locus YLR384C, strain iki3, stronger effect = lower value 1.01 | S. cerevisiae deletion strains, locus YLR418C, strain cdc73, stronger effect = lower value 0.985 | S. cerevisiae deletion strains, locus YML016C, strain PPZ1, stronger effect = lower value 1 | S. cerevisiae deletion strains, locus YML032C, strain rad52, stronger effect = lower value 1.03 | S. cerevisiae deletion strains, locus YML120C, strain ndi1, stronger effect = lower value 0.986 | S. cerevisiae deletion strains, locus YML124C, strain tub3, stronger effect = lower value 1 | S. cerevisiae deletion strains, locus YMR058W, strain fet3, stronger effect = lower value 1.02 | S. cerevisiae deletion strains, locus YMR078C, strain ctf18, stronger effect = lower value 0.998 | S. cerevisiae deletion strains, locus YMR125W, strain sto1, stronger effect = lower value 1.02 | S. cerevisiae deletion strains, locus YMR129W, stronger effect = lower value 1.02 | S. cerevisiae deletion strains, locus YMR205C, strain PFK2, stronger effect = lower value 1.02 | S. cerevisiae deletion strains, locus YMR223W, strain ubp8, stronger effect = lower value 0.971 | S. cerevisiae deletion strains, locus YMR231W, strain pep5, stronger effect = lower value 1 | S. cerevisiae deletion strains, locus YMR263W, strain SAP30, stronger effect = lower value 1.02 | S. cerevisiae deletion strains, locus YMR307W, strain GAS1, stronger effect = lower value 0.975 | S. cerevisiae deletion strains, locus YNL067W, strain RPL9B, stronger effect = lower value 1.02 | S. cerevisiae deletion strains, locus YNL071W, strain lat1, stronger effect = lower value 1.01 | S. cerevisiae deletion strains, locus YNL128W, strain TEP1, stronger effect = lower value 1 | S. cerevisiae deletion strains, locus YNL153C, strain GIM3, stronger effect = lower value 1.04 | S. cerevisiae deletion strains, locus YNL183C, strain NPR1, stronger effect = lower value 0.897 | S. cerevisiae deletion strains, locus YNL209W, strain ssb2, stronger effect = lower value 1.01 | S. cerevisiae deletion strains, locus YNL233W, strain BNI4, stronger effect = lower value 1.03 | S. cerevisiae deletion strains, locus YNL248C, strain rpa49, stronger effect = lower value 1.01 | S. cerevisiae deletion strains, locus YNL250W, strain rad50, stronger effect = lower value 0.997 | S. cerevisiae deletion strains, locus YNL271C, strain bni1, stronger effect = lower value 1.01 | S. cerevisiae deletion strains, locus YNL298W, strain CLA4, stronger effect = lower value 1.01 | S. cerevisiae deletion strains, locus YNL307C, strain MCK1, stronger effect = lower value 0.969 | S. cerevisiae deletion strains, locus YNL322C, strain KRE1 (second series), stronger effect = lower value 1.05 | S. cerevisiae deletion strains, locus YNL322C, strain KRE1, stronger effect = lower value 1 | S. cerevisiae deletion strains, locus YNR049C, strain mso1, stronger effect = lower value 1.02 | S. cerevisiae deletion strains, locus YNR052C, strain pop2, stronger effect = lower value 1.01 | S. cerevisiae deletion strains, locus YOL006C, strain TOP1, stronger effect = lower value 0.99 | S. cerevisiae deletion strains, locus YOL012C, strain htz1 1.01 | S. cerevisiae deletion strains, locus YOL147C, strain pex11, stronger effect = lower value 1.01 | S. cerevisiae deletion strains, locus YOR001W, strain rrp6, stronger effect = lower value 1.02 | S. cerevisiae deletion strains, locus YOR061W, strain CKA2, stronger effect = lower value 1.01 | S. cerevisiae deletion strains, locus YOR069W, strain VPS5, stronger effect = lower value 1.01 | S. cerevisiae deletion strains, locus YOR070C, strain gyp1, stronger effect = lower value 1.02 | S. cerevisiae deletion strains, locus YOR080W, strain dia2, stronger effect = lower value 1.04 | S. cerevisiae deletion strains, locus YOR083W, strain WHI5, stronger effect = lower value 1.02 | S. cerevisiae deletion strains, locus YOR106W, strain vam3, stronger effect = lower value 1.03 | S. cerevisiae deletion strains, locus YOR136W, strain idh2, stronger effect = lower value 0.993 | S. cerevisiae deletion strains, locus YOR144C, strain elg1, stronger effect = lower value 0.997 | S. cerevisiae deletion strains, locus YOR184W, strain ser1, stronger effect = lower value 0.956 | S. cerevisiae deletion strains, locus YOR231W, strain MKK1, stronger effect = lower value 0.981 | S. cerevisiae deletion strains, locus YOR265W, strain rbl2, stronger effect = lower value 1.01 | S. cerevisiae deletion strains, locus YOR270C, strain vph1, stronger effect = lower value 1.05 | S. cerevisiae deletion strains, locus YOR290C, strain snf2, stronger effect = lower value 1.03 | S. cerevisiae deletion strains, locus YOR316C, strain cot1, stronger effect = lower value 1 | S. cerevisiae deletion strains, locus YPL051W, strain arl3, stronger effect = lower value 1.01 | S. cerevisiae deletion strains, locus YPL055C, strain LGE1, stronger effect = lower value 0.989 | S. cerevisiae deletion strains, locus YPL078C, strain atp4, stronger effect = lower value 1.02 | S. cerevisiae deletion strains, locus YPL106C, strain sse1, stronger effect = lower value 1.07 | S. cerevisiae deletion strains, locus YPL240C, strain hsp82, stronger effect = lower value 0.985 | S. cerevisiae deletion strains, locus YPL241C, strain CIN2, stronger effect = lower value 1.01 | S. cerevisiae deletion strains, locus YPL256C, strain CLN2, stronger effect = lower value 0.974 | S. cerevisiae deletion strains, locus YPR119W, strain clb2, stronger effect = lower value 1 | S. cerevisiae deletion strains, locus YPR141C, strain kar3, stronger effect = lower value 0.996 | S. cerevisiae deletion strains, locus YPR163C, strain tif3, stronger effect = lower value 1.02 | S. cerevisiae deletion strains, locus YPR167C, strain met16, stronger effect = lower value 0.997 | S. cerevisiae deletion strains, strain wtn01, stronger effect = lower value 1.03 | S. cerevisiae strains, strain wild type, stronger effect = lower value 0.998
